The source made the active and inactive calls.
What was measured:
[1] = E. coli DRC41 culture turbidity changes, primary screen, E. coli filamentation inducer project, strain DRC41, OD650, 48 h (AID 1152);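 note: E. coli MC1000 strain DRC41 lacking acrAB efflux pump and sulA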; conditions: E. coli DRC41 (acrAB sulA), higher = more signal, called active from +8 up or from −8 down
[2] = small-molecule binders of probe aLefty1, primary screen, biochemical, small-molecule microarray, 635/667 nm fluorescence (AID 1153); conditions: higher = more signal;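 note: score merges spot fluorescence with signal-to-noise ratio from the scanned slide images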
[3] = PSAC antagonists in infected red cells, primary screen, cell-based, P. falciparum Indochina, OD700, 1 h (AID 1154); conditions: P. falciparum Indochina infected RBC osmotic lysis, higher = more signal, called active from +8 up or from −8 down
[4] = PSAC antagonists in infected red cells, primary screen, cell-based, P. falciparum Indochina, OD700, 2 h (AID 1155);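 note: lysis reports solute entry through the parasite surface anion channel PSAC; channel blockers reduce lysis of infected cells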; conditions: P. falciparum Indochina infected erythrocytes, osmotic lysis OD700; higher = more signal, called active from +8 up or from −8 down
[5] = osmotic lysis modulators in infected erythrocytes, primary screen, PSAC antagonist project, cell-based, P. falciparum Indochina, OD700, 3 h (AID 1156); conditions: higher = more signal, called active from +8 up or from −8 down
[6] = PSAC antagonists in infected red cells, primary screen, cell-based, P. falciparum Indochina, OD700, 18 h (AID 1157); conditions: P. falciparum Indochina infected erythrocytes, osmotic lysis OD700, 18 h; higher = more signal, called active from +8 up or from −8 down
[7] = modulators of S6 phosphorylation in cells, primary screen, cell-based, A549, cytoblot, luminescence, serum-stimulated (AID 1158); conditions: A549 phospho-S6 cytoblot, 5 h, higher = more signal;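 note: serum-stimulated A549 lung adenocarcinoma cells; signal is phosphorylated S6 detected by cytoblot immunostaining with HRP secondary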
[8] = biological target: NADPH oxidase 2 (Homo sapiens) (UniProt P04839); test: NOX2-dependent H2O2 signal modulators, primary screen, NOX inhibitor project, cell-based, HEK293-NOX2, PMA-stimulated, Amplex Red fluorescence (AID 1159); conditions: 45 min, higher = more signal, called active from +8 up or from −8 down; note: test concentration not given here
[9] = biological target: NADPH oxidase 4 (Homo sapiens) (UniProt Q9NPH5); test: NOX4-dependent H2O2 signal modulators, primary screen, NOX inhibitor project, cell-based, HEK293-NOX4, tetracycline-induced, Amplex Red fluorescence (AID 1160); conditions: 45 min, higher = more signal, called active from +8 up or from −8 down
[10] = biological target: NADPH oxidase 5 (Homo sapiens) (UniProt Q96PH1); test: NOX5-dependent H2O2 signal modulators, primary screen, NOX inhibitor project, cell-based, HEK293-NOX5, Amplex Red fluorescence (AID 1161); conditions: HEK293-NOX5, ionomycin, 45 min, higher = more signal
[11] = A549 cell viability effects, profiling panel, calcein-AM fluorescence, 48 h, basal (AID 1162); conditions: higher = more signal; note: test concentration not given here
[12] = adipocyte viability effects, profiling panel, cell-based, 3T3-L1 adipocytes, calcein-AM fluorescence, 48 h, basal (AID 1163); conditions: 3T3-L1 adipocytes viability, higher = more signal; note: test concentration not given here
[13] = HepG2 cell viability effects, profiling panel, calcein-AM fluorescence, 48 h, basal (AID 1164); conditions: higher = more signal; note: test concentration not given here
[14] = MM1S cell viability effects, profiling panel, calcein-AM fluorescence, 48 h, basal (AID 1165); conditions: higher = more signal;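 note: viability of MM1S multiple myeloma cells under basal unstimulated conditions; test concentration not given here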
[15] = basal RPMI8226 viability, no added stimulus, profiling panel, cell-based, calcein-AM fluorescence, 48 h, PK04 Diversity Set (AID 1166); conditions: RPMI8226 myeloma viability, higher = more signal;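 note: cells grown under basal conditions without added stimulus; test concentration not given here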
[16] = basal HepG2 mitochondrial membrane potential changes, profiling panel, cell-based, JC-1 fluorescence, 24 h, 100 nL compound (AID 1167); conditions: higher = more signal; note: test concentration not given here
[17] = basal 3T3-L1 adipocyte mitochondrial potential changes, profiling panel, cell-based, JC-1 fluorescence, 3T3-L1 adipocytes, 24 h, 100 nL compound (AID 1168); conditions: JC-1 mitochondrial fluorescence, higher = more signal, called active from +8 up or from −8 down; note: test concentration not given here
[18] = basal RPMI8226 mitochondrial membrane potential changes, profiling panel, cell-based, JC-1 fluorescence, 24 h, 100 nL compound (AID 1169); conditions: RPMI8226 myeloma, JC-1 mitochondrial potential fluorescence, higher = more signal; note: test concentration not given here
[19] = basal MM1S mitochondrial membrane potential changes, profiling panel, cell-based, JC-1 fluorescence, 24 h, 100 nL compound (AID 1170); conditions: higher = more signal; note: test concentration not given here
[20] = A549 lung cancer cell viability effects, profiling panel, resazurin fluorescence, 24 h, PK04 Diversity Set (AID 1171); conditions: higher = more signal, called active from +8 up or from −8 down; note: test concentration not given here

Chain of NADPH oxidase 2 (Homo sapiens) (P04839 whole entry, looked up): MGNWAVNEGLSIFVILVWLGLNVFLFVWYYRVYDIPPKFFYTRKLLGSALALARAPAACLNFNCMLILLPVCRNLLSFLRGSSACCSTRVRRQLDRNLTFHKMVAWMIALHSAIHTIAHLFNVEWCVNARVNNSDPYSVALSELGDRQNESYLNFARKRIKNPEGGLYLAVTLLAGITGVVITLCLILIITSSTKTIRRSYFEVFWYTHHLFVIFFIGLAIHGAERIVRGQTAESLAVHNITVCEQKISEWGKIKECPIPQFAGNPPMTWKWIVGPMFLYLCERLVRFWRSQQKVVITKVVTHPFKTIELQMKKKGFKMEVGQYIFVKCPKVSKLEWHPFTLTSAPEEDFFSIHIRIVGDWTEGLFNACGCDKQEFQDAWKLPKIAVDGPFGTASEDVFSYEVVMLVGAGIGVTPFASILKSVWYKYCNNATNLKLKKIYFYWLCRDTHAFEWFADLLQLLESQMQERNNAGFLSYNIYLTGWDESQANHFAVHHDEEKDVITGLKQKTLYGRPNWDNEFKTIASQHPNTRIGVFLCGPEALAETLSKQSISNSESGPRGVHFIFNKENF
Chain of NADPH oxidase 5 (Homo sapiens) (Q96PH1 whole entry, looked up): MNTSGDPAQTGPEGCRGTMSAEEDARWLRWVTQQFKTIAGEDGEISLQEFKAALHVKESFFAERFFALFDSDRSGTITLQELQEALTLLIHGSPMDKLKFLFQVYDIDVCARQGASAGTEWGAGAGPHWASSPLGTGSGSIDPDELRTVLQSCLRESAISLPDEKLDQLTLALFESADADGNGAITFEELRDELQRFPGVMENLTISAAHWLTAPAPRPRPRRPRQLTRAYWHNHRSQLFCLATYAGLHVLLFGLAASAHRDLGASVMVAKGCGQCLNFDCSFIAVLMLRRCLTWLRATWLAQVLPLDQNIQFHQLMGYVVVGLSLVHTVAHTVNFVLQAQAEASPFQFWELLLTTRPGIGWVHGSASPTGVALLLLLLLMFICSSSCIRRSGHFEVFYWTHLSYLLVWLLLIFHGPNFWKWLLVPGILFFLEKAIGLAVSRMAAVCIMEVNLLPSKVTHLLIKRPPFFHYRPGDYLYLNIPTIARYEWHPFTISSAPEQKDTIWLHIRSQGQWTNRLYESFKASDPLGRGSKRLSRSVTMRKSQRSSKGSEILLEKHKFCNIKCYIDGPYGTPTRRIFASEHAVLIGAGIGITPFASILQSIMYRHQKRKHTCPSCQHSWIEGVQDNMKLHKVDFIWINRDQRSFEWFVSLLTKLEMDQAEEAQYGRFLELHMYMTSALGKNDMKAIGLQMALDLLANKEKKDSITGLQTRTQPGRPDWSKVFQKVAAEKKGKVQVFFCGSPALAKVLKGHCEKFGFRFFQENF
Chain of NADPH oxidase 4 (Homo sapiens) (Q9NPH5 whole entry, looked up): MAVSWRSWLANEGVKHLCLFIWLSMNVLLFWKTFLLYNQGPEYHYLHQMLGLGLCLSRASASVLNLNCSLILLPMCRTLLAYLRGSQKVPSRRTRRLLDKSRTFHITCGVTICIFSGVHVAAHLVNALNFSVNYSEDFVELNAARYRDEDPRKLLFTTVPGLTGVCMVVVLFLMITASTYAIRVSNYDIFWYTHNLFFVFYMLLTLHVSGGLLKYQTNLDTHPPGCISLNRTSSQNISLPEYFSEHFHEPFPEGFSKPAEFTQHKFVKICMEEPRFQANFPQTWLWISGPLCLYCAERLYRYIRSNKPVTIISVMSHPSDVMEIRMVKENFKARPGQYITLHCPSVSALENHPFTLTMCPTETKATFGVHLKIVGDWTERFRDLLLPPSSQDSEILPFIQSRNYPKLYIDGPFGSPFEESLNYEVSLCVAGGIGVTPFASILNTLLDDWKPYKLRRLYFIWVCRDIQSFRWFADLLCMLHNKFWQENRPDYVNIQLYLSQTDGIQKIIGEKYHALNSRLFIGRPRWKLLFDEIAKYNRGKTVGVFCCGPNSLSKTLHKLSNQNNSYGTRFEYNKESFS

| Structure (SMILES) | z-score [1] | composite z-score [2] | z-score [3] | z-score [4] | z-score [5] | z-score [6] | z-score [7] | z-score [8] | z-score [9] | z-score [10] | z-score [11] | z-score [12] | z-score [13] | z-score [14] | z-score [15] | z-score [16] | z-score [17] | z-score [18] | z-score [19] | z-score [20] |
| --- | --- | --- | --- | --- | --- | --- | --- | --- | --- | --- | --- | --- | --- | --- | --- | --- | --- | --- | --- | --- |
| C=CCC(OC(C)=O)[C@@H]1[C@@H](N(Cc2cccc3ccccc23)C(=O)c2ccc(C)cc2)c2cc(OCCCO)ccc2N1C(=O)Cc1ccc(OC)cc1 (stereo not given in full) | 2.7 (inactive) | -0.0482 | 0.786 (inactive) | -0.438 (inactive) | -0.632 (inactive) | -0.669 (inactive) | 1.95 | -0.993 (inactive) | 0.727 (inactive) | 0.687 | 1.77 | 1.14 | 1.97 | 0.621 | 0.943 | 1.77 | 0.696 (inactive) | 0.594 | -0.596 | 0.69 (inactive) |
| [N-]=[N+]=NCc1ccccc1[C@@H]1OC(c2ccc(OCCCO)cc2)=N[C@]1(Cc1ccccc1)C(=O)N1CCCCC1 | 1.22 (inactive) | 0.33 | 21.5 (active) | 4.66 (inactive) | 1.78 (inactive) | 1.3 (inactive) | -0.205 | -0.84 (inactive) | 0.453 (inactive) | -1.26 | 0.251 | 0.445 | 0.525 | -0.604 | -3.3 | -0.227 | 0.467 (inactive) | -1.23 | -0.354 | 0.583 (inactive) |
| O=C1O[C@H](c2ccccc2)[C@H](c2ccccc2)N2[C@H]1[C@@H](C(=O)O)[C@]1(C(=O)Nc3ccc(C#CC4=CCCCC4)cc31)[C@H]2c1ccc(OCCO)cc1 | -0.915 (inactive) | 0.167 | 0.381 (inactive) | -0.97 (inactive) | -9.89 (active) | -0.969 (inactive) | 0.333 | 1.19 (inactive) | -0.768 (inactive) | 1.37 | 0.199 | -0.774 | 0.122 | -2.72 | -4.06 | -4.3 | -3.28 (inactive) | -0.949 | -1.53 | 0.729 (inactive) |
| O=C1O[C@@H](c2ccccc2)[C@@H](c2ccccc2)N2[C@@H](c3ccc(O)cc3)[C@]3(C(=O)Nc4ccc(C#CC5=CCCCC5)cc43)[C@@H](C(=O)O)[C@H]12 | 4.17 (inactive) | 0.112 | -2.7 (inactive) | -2.38 (inactive) | -9.62 (active) | -3.16 (inactive) | 3.05 | 0.896 (inactive) | -2.76 (inactive) | -1.01 | 1.09 | 0.369 | 1.2 | -0.294 | -0.412 | -0.956 | 0.619 (inactive) | -0.177 | 1.04 | 1.86 (inactive) |
| Cc1ccc(S[C@]2(C(=O)NC3CC3)CC(=O)N(Cc3ccccc3)[C@@H]2c2ccc(CO)cc2)cc1 | -0.485 (inactive) | 0.106 | 1.28 (inactive) | 0.216 (inactive) | -0.552 (inactive) | -0.331 (inactive) | 0.0262 | -0.106 (inactive) | 1.09 (inactive) | 0.997 | 1.29 | -0.119 | -0.12 | -0.0947 | 0.181 | -0.439 | -0.199 (inactive) | 1.07 | -0.452 | 0.846 (inactive) |
